Only some compounds are listed: those with a hit (about 32% of all), similar ones and a draw of the others.
CYP2C9 inhib: inhibitors of human CYP2C9 | P11712 | CYP2C9 Supersomes, luciferin-H conversion, luminescence | inhibition, % at 5 µM | 20% of 96,000 active;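 active = blocking of liver enzyme CYP2C9 beyond about 50% at 5 µM, limit read from the data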
CYP2C9 act: activators of human CYP2C9; recombinant CYP2C9, luciferin-H conversion, luminescence; hits give high values; factor 1 = untreated enzyme, 0 = blocked; 1.4% of 96,000 active; AID 1024; activation factor at 5 µM; P11712;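 active = activation factor of 2 or more for CYP2C9 at a 5 µM dose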;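 note: 0 = sulfaphenazole-blocked wells and 1 = vehicle-only wells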
CYP2C19 activ: activators of human cytochrome P450 2C19; P33261; recombinant CYP2C19, luciferin-H EGE luminescence; hits give high values; 0 = fully inhibited enzyme, 1 = untreated enzyme; activation factor at 5 µM; 96,000 tested, under 10 active; AID 1025;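 active = activation factor of at least 2 at 5 µM in the primary screen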;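 note: 0 = wells with 2.5 mM tranylcypromine and 1 = vehicle-only wells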
Target sequence (P33261 whole entry, looked up): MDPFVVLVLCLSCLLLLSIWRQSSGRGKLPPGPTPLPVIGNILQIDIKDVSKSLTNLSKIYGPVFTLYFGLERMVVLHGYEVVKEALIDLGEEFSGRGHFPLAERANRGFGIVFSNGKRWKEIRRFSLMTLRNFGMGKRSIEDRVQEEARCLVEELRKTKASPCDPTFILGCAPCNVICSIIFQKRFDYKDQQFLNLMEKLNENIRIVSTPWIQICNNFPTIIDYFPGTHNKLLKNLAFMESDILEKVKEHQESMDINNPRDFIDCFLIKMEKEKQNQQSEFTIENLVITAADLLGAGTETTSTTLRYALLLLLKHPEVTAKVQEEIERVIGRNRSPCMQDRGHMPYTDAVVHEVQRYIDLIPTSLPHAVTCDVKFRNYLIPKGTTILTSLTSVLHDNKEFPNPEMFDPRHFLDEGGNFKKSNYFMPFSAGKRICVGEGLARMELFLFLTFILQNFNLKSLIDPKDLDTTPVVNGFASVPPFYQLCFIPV
PostGolgi ctrl: inhibits growth of the yeast control strain; efflux-deficient yeast background strain, growth absorbance A615, 16 h; inhibition, % at 10 µM; 5% of 98,000 active
PostGolgi yeast: growth inhibition of a yeast mutant, post-Golgi transport screen. post-Golgi transport phenotypic cell assay. inhibition, % at 10 µM. 0.9% of 98,000 active;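 note: yeast cells grown in 1536-well plates; yeast grown about 18 h at 30C before absorbance read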
CYP2C19 inh: human CYP2C19 inhibition; P33261; CYP2C19 Supersomes, luciferin-H EGE luminescence, 30 min; inhibition, % at 5 µM; 21% of 96,000 active; AID 778;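 active = CYP2C19 inhibition above a set limit at 5 µM in the primary screen, cut at about 50% in these data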;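 note: plate controls were negative control wells for no effect and 2.5 mM tranylcypromine positive control for full effect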
Active calls of the source: *; . = no result shown. Cut-off read from the data, not from the text of the source, unless noted: active = inhibition above about 30%; inactive = the rest.

SMILES	CYP2C9 inhib	CYP2C9 act	CYP2C19 activ	PostGolgi ctrl	PostGolgi yeast	CYP2C19 inh
Cc1ccc(C)n1-c1ncn[nH]1	-2.4	1	0.9	12.2	0.3	7.7
O=C(CNS(=O)(=O)/C=C/c1ccccc1)OCC(=O)N1CCC(Cc2ccccc2)CC1	51.5*	0.5	0.8	15.8	17.8	24.2
Cc1nc(SC2CC(=O)N(c3ccc([N+](=O)[O-])cc3)C2=O)nc2c1CCCC2 (stereo not given)	12.5	0.9	0.8	-1.5	10.5	20.9
O=C(O)C1C(c2ccccc2)C(C(=O)Oc2ccc(O)cc2)C1c1ccccc1 (stereo not given)	80.2*	0.2	0.9	1.0	1.5	10.7
O=C1CC(N2CCOCC2)C(=O)N1CCc1ccccc1 (stereo not given)	10.5	0.9	0.7	2.9	6.9	27.4
CCN(CC)C(=O)CCNS(=O)(=O)c1ccc(C)cc1	-22.0	1.2	0.6	-9.3	-1.1	37.3
N#CCSc1nnc(Nc2ccccc2)s1	41.7	0.6	0.2	-7.6	1.5	83.7*
CS(=O)(=O)N1CCc2cc(S(=O)(=O)Nc3ccc4oc5c(c4c3)CCCC5)ccc21	92.9*	0.1	0	7.5	-3.6	96.2*
CCOC(=O)C(Sc1n[nH]c(N)n1)c1ccccc1 (stereo not given)	18.8	0.8	0.8	0.0	-1.0	16.6
Cc1ccccc1CSc1nnc(-c2ccco2)n1Cc1ccco1	10.1	0.9	0.3	39.5*	-0.6	65.9*
CC(C)(C)c1ccc(OC(=O)c2ccc3nsnc3c2)cc1	29.0	0.7	1	4.8	3.1	0.4
Cc1ccc(NC(=S)Nc2ccc(Br)cc2)cc1	16.2	0.8	0.1	3.6	-0.7	89.0*
Cc1sc2nc(C3CC3)nc(SCC(=O)N3CC(=O)Nc4ccccc43)c2c1C	65.6*	0.3	0.7	17.1	5.4	30.0
COCCOC(=O)C1=C(C)NC2=C(C(=O)CCC2)C1c1ccc2c(c1)OCO2 (stereo not given)	95.7*	0	0.2	17.2	0.9	83.5*
CCn1nc(C(=O)OC2CCOC2=O)c2ccccc2c1=O (stereo not given)	17.0	0.8	1	9.6	1.3	4.8
CCSc1nnc(NC(=O)C(CC)Oc2ccccc2)s1 (stereo not given)	79.6*	0.2	0.7	24.1	-4.2	33.9
COc1ccc(C2(CNC(=O)CCC(=O)O)CCCC2)cc1OC	-7.3	1.1	0.9	0.1	-6.1	14.7
CCC(=O)n1nc(-c2ccco2)nc1SCc1ccccc1	63.8*	0.4	0.2	0.9	-7.8	78.4*
COc1ccc(OCC(=O)Nc2ccc(S(=O)(=O)Nc3cc(C)nc(C)n3)cc2)cc1	13.5	0.9	0.9	7.8	-9.3	13.7
O=C(Nc1ccc(-c2noc(CCc3ccccc3)n2)cc1)c1ccco1	70.6*	0.3	0.6	12.5	-7.0	40.6
COc1ccc(-c2nc(C#N)c(N3CCN(c4cccc(Cl)c4)CC3)o2)cc1OC	15.5	0.8	0.7	.	.	32.2
c1ccc(CCc2nc(-c3cccnc3)no2)cc1	10.2	0.9	0.1	16.8	5.6	85.7*
CN1CC[n+]2c(CN3C(=O)c4ccccc4C3=O)csc21	-12.9	1.1	1.1	0.6	-1.8	-8.8
COCCNC(=O)CSc1nc2ccccc2c(=O)n1-c1cccc(OC)c1	65.3*	0.3	0.2	-2.4	7.3	82.4*
CC1(C)CC(=O)C2=C(C1)OC(c1cccs1)C(C#N)=C2N (stereo not given)	67.9*	0.3	0.2	0.9	21.0	82.7*
C/C(=N\Nc1nc2c(s1)CCCC2)c1ccc(Cl)cc1	17.6	0.8	0.8	26.0	3.7	17.3
O=C(Cn1nnc(-c2cccs2)n1)OC1CCCCC1	36.9	0.6	0.7	1.5	-4.0	28.2
O=C(CSc1nccn1-c1ccccc1)c1ccc(Br)cc1	17.4	0.8	0.4	-0.8	13.7	60.8*
COc1cc2c(cc1OC)CN(C(=O)c1ccccc1C(=O)O)CC2	-14.8	1.1	1.1	4.4	1.1	-8.6
CCc1ccc(NC(=O)N(CCN(C)C)C(C)c2cccnc2)cc1 (stereo not given)	15.3	0.8	0.8	3.1	2.0	15.5
